High-throughput results: PubChem BioAssay, several laboratories
OPRM1-OPRD1 inv = inverse agonist of human OPRM1-OPRD1 heterodimerization; 340,000 compounds, 0.21% hits; inhibition, % at 9.3 µM; P35372+P41143; cell-based MOR-DOR heterodimer luminescence, inverse agonism; AID 504357; in the data active = inhibition above about 22%, passing the limit was not always enough;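 also: 0% = cells with DMSO and 100% = wells without cells with DMSO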
HTR5A inv ctr = counter-screen for OPRM1-OPRD1 inverse agonists: human HTR5A inverse agonism | P47898 | HTR5A cell line, luminescence | inhibition, % at 9.3 µM | 340,000 compounds, 0.083% hits | AID 504634; in the data active = inhibition mostly above about 23%, no sharp cut-off; inactive = mostly below about 18%;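 also: 0% = cells with DMSO and 100% = no-cell wells with DMSO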
Target sequence (P47898 whole entry, looked up): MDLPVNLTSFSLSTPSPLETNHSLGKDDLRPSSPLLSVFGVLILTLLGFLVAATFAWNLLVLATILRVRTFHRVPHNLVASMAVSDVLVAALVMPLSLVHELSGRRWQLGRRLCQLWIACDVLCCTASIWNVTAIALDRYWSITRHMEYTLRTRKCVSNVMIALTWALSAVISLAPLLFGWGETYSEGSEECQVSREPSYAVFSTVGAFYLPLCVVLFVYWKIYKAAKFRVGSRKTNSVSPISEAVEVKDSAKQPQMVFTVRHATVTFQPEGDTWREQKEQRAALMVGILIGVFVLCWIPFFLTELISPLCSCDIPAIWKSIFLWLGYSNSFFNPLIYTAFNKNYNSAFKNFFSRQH
MIN6 prolif = inducers of beta-cell replication in MIN6 cells | MIN6 cells proliferation, ATPlite luminescence, 48 h; cells starved in 0.2% serum; 100% = growth in 10% serum | proliferation, % at 10 µM | 330,000 compounds, 0.29% hits | AID 2380;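 active = compounds whose signal lies at least 3.5 SD above the mean of all wells on their plate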;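 also: 0% = DMSO-treated cells in low-serum medium and 100% = 10% serum control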
HTR5A ag = counter-screen for OPRM1-OPRD1 agonists: human HTR5A agonism; 340,000 compounds, 0.61% hits; activation, % at 9.3 µM; HTR5A agonist assay, luminescence, cell-based; in the data active = activation mostly above about 9.5%, no sharp cut-off; inactive = mostly below about 7.6%;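 also: 0% = cells with vehicle only and 100% = reference agonist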
MOR-DOR ag = OPRM1-OPRD1 heterodimerization agonism; P35372+P41143; cells, luminescence; activation, % at 9.3 µM; 340,000 compounds, 0.3% hits; AID 504326; in the data active = activation above about 18%;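 also: 0% = vehicle-treated cells and 100% = reference agonist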
V-ATPase pH = alters yeast V-ATPase proton transport | response, % at 10 µM | 350,000 compounds, 0.37% hits | S. cerevisiae, pHLuorin cytosolic pH fluorescence | AID 504577; in the data active = response mostly above about 7.3%, no sharp cut-off; inactive = mostly below about 5.4%; also: actives read high
The depositor's hits bear a star; / = not tested or not shown. Shown are actives, neighbours in structure and some others; about 1.7% of the full set was active somewhere.

SMILES | OPRM1-OPRD1 inv | HTR5A inv ctr | MIN6 prolif | HTR5A ag | MOR-DOR ag | V-ATPase pH
CCCCc1cc(=O)oc2cc(OCc3nn[nH]n3)ccc12 | 11 | 2 | -1 | -2 | -2 | 18*
CNc1ccccc1C(=O)OCC(=O)c1ccc(F)cc1 | 19 | 15 | -1 | -5 | -4 | -4
CCCC(=Nc1ccccc1OC)C1=C(O)CC(c2ccccc2)CC1=O (stereo not drawn) | -9 | 31 | -1 | -2 | 2 | -2
CCN1CCN(C(=O)c2ccc3c(=O)n(C4CCCC4)c(=S)[nH]c3c2)CC1 | 9 | 12 | -2 | 9.3* | -2 | 2
Cn1c(CNC(=O)c2ccccc2F)nnc1SCC(=O)N1CCN(c2ccccc2)CC1 | -8 | -6 | 2 | 12* | 2 | 2
O=C(CSc1n[nH]c(-c2cccs2)n1)N1CCN(S(=O)(=O)c2ccc3ccccc3c2)CC1 | -23 | 11 | -3 | 9.8* | 4 | -1
O=C(c1ccc(-c2cccc(C(F)(F)F)c2)o1)N1CCN(c2ccccc2O)CC1 | -32 | -8 | -7 | 1 | 5 | 1
CCOc1ccc(S(=O)(=O)N2CCC(C(N)=O)CC2)c2ccccc12 | -10 | 5 | 0 | -1 | 2 | 22*
O=C(C#Cc1ccccc1)c1ccc([N+](=O)[O-])cc1 | 0 | -6 | -3 | -1 | 0 | 12*
OCC[C@@H]1C[C@@H](O)[C@H](O)[C@]2(OCCc3ccccc32)O1 | 12 | 0 | -5 | -1 | -2 | 2
COc1ccccc1C(=O)NNS(=O)(=O)c1ccc(F)cc1 | 13 | -4 | -6 | 2 | -2 | 2
CCn1c(C)nc2cc(C(=O)N/N=C/c3ccc(O)c(O)c3O)ccc21 | -49 | -32 | / | 13* | 8 | -5
COc1ccc(CNC(=O)Cn2nc(C(F)(F)F)c(Br)c2C)cc1 | 14 | -5 | -2 | 1 | -3 | 2
Cc1ccc(S(=O)(=O)N2CCCCC2)cc1NC(=O)CSc1nnc(C2CC2)n1C | 12 | 9 | -1 | -1 | -3 | 0
COc1cccc(N2CCN(C(=S)NCc3ccco3)CC2)c1 | 9 | -25 | -1 | 13* | -2 | -3
O=C(Nc1ccc(NC(=O)c2ccc(Cl)c(S(=O)(=O)N3CCOCC3)c2)cc1)c1ccccc1 | 0 | 8 | 9 | 1 | 0 | -4
O=C(CSC1=NCCS1)c1ccc(Cl)cc1 | -13 | -30 | -1 | 11* | 2 | 1
Cc1ccc(-c2cc(C(=O)Nc3ccc(S(=O)(=O)Nc4ncccn4)cc3)c3ccccc3n2)cc1 | -2 | -9 | 0 | -2 | 0 | 1
COc1ccc(-c2cn(-c3ccc(C)c(Cl)c3)c(=S)[nH]2)cc1OC | -23 | -43 | -3 | 12* | 5 | 1
Cc1cccc(C(=O)N2CCCC(N3CCN(Cc4ccc5c(c4)OCO5)CC3)C2)n1 (stereo not drawn) | 13 | -13 | 0 | 6 | -2 | -1
CCSc1nnc(NC(=O)c2cccs2)s1 | 6 | -27 | -3 | -3 | -1 | 16*
CC(=O)c1sc(NC(=O)CS(=O)(=O)c2ccccc2)nc1C | 1 | 6 | 8 | 4 | 0 | 0
O=C(Nc1cccc2cccnc12)c1ccccc1Br | 9 | 6 | 2 | 7 | -2 | -3
CC(NCc1ccc(-c2ccccc2)cc1)C(O)c1ccccc1 (stereo not drawn) | -38 | -9 | -6 | 3 | 8 | 7
COc1ccc(Cl)cc1N1C(=O)c2cccnc2C1=O | -2 | 0 | -3 | 0 | 0 | 18*
SMILES | OPRM1-OPRD1 inv | HTR5A inv ctr | MIN6 prolif | HTR5A ag | MOR-DOR ag | V-ATPase pH
O=C(COc1ccccc1)NS(=O)(=O)c1ccc(Cl)cc1 | 9 | -10 | -2 | 12* | -2 | 6
NC(=O)c1ccc(N=Cc2ccc([N+](=O)[O-])s2)cc1 | -34 | -2 | / | -3 | 5 | 113*
O=C(CCCC(=O)c1ccc(O)cc1)c1ccc(O)cc1 | 7 | 4 | 0 | 3 | -1 | 2
O=C(Cn1nnc2ccccc21)OCC(=O)c1ccccc1 | 17 | 5 | -5 | 1 | -3 | 0
COc1ccccc1-c1cc2nc(-c3ccccc3)cc(N3CCN(C(=O)c4ccoc4)CC3)n2n1 | / | / | / | / | / | 0
CC1(C(=O)OCC(=O)NCCNC(=O)COC(=O)C2(C)CC2(Cl)Cl)CC1(Cl)Cl (stereo not drawn) | 6 | -24 | -1 | 12* | -1 | -2
CC1CC(C)CN(C(=O)CSc2nc(Cc3cccs3)nc3ccccc23)C1 (stereo not drawn) | 1 | -12 | -4 | 12* | 0 | -2
COc1cccc(NC(=O)COC(=O)C2CC2)c1 | 17 | -20 | 2 | 2 | -4 | 0
Cc1cc(NC(=O)COc2ccc3ccccc3c2Br)no1 | -13 | -43 | -3 | 12* | 2 | 2
O=[N+]([O-])c1ccccc1/C=C/C=N/n1c(-c2ccccc2)n[nH]c1=S | -21 | -35 | -1 | 13* | 3 | 5
O=C(NCCCNC(=O)c1cnccn1)c1cccc(F)c1 | 0 | -10 | 0 | 4 | 0 | 2
CCOC(=O)N1CCC(Nc2c(NCCN3CCN(Cc4ccccc4)CC3)c(=O)c2=O)CC1 | 11 | 9 | -2 | 5 | -2 | 14*
c1ccc(-c2nc(C3CCCCC3)c3sccc3n2)cc1 | -6 | -5 | -8 | -6 | 1 | -10
COc1ccccc1C1CCN(Cc2cccc(C(=O)N3CCC(O)CC3)c2)CC1 | 6 | -13 | -1 | 3 | -1 | -2
COC(=O)c1cn(NC(=O)c2cccc(F)c2)c(=O)c2ccccc12 | 5 | -13 | -1 | -1 | -1 | -4
Nc1nonc1-n1nnc(C(=O)N/N=C/c2cccc(Cl)c2)c1-c1ccc2c(c1)OCO2 | 8 | 16 | 1 | 10* | -2 | 6
C[C@H](CO)N1C[C@H](C)[C@@H](CN(C)S(=O)(=O)c2cccc(F)c2)Oc2ncc(Br)cc2C1=O | / | / | / | / | / | 3
Cc1cc(C)cc(NC(=S)N2CCC(NC(=O)C3CC3)CC2)c1 | -10 | 4 | -1 | 4 | 1 | 15*
O=C(C[C@H]1C[C@H](C(=O)N2CCOCC2)[C@@]2(CCC3CCCC3)c3[nH]c4ccc(Cl)cc4c3CCN2C1=O)NCC12CC3CC(CC(C3)C1)C2 | 15 | -6 | / | 2 | -3 | 2
c1ccc(-c2nc(C3CCCCC3)c3ccccc3n2)cc1 | -3 | -2 | -8 | 13* | 0 | 5
COc1nnc(-c2ccc(C)cc2)c2ccccc12 | 11 | -17 | -2 | 5 | -2 | -2
c1ccc(CNc2nc(NCc3ccccc3)c3ccccc3n2)cc1 | -205 | -48 | -3 | 19* | 40* | -1
